In the supplement of paper PMC6555819:

Each sequence was assayed on VDR:RXRa (NR concentration 270 nM, RXRa partner concentration 90 nM) (assay: PBM binding z-score (relative to random genomic background probes); higher = stronger binding; sequences stand for … in GC…GCGATTGACAGCGTAGAATGAAGG).
Procedure: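 Protein-binding microarray (Agilent 4x180K custom design, double-stranded 60-nt probes: 5' GC cap, 34-nt variable region, 24-nt constant primer region; full probe sequence given). Purified or IVT nuclear receptor:RXRα heterodimers (3:1 NR:RXRα, mostly 270:90 nM) or homodimers were incubated for 1 h in PBS with 2% milk and no ligand, then detected with Alexa488 antibodies. Fluorescence from o1-orientation probes (~5 replicates averaged) was converted to z-scores against 500 random hg19 background probes. Variable regions are seed direct-repeat (DR0–DR5) sites, all their single-nucleotide variants and half-site ablations.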
Work on TCTTGTAGATCAGCACGTTAAGAAAGCTGGCCAA yielded a PBM binding z-score of 0.0103.
Work on CGACCGAGGGCATGAGTTGATAGCAAATGCCGAT yielded a PBM binding z-score of 1.3.
Sequence ATCGAAAGGTCGACGAGGTGTGTATACACCGTTT has a PBM binding z-score of 3.81.
CCAGACAGGTGAGAAGGTAACACAGCCTCGATTA showed a PBM binding z-score of 0.086.
In the case of TCTTGTAGATCAAAGGTTAAGAACGCCGAAGCCT, the PBM binding z-score is reported as 1.47.
In the case of CCTACTGGGCCATTCAGACGTCATTGATCATATG, the PBM binding z-score is reported as -0.521.
ATACCAAGGTGATCGTGAGGTCGTTGAGACTAAC gave a PBM binding z-score of 2.9.
For CAAACTAGGTTACAGAGGTCAAAGTCCGTGCGTA, the PBM binding z-score was 7.06.
AATACAGGGTCATAGTAGGCCAGAGTACGCACAG showed a PBM binding z-score of 4.63.
CTACGAAGGTGAACAAGGTCGTTGATTACTATTC was tested, and the PBM binding z-score was 6.15.
In the case of ACTAGCAGGCCAAGTTTGGGTAACTCAAACAAAG, the PBM binding z-score is reported as -0.517.
ACTACTTGGTCAGCTGAGGTCACACACAATTCGG was tested, and the PBM binding z-score was 4.74.
TCTGGGAGGACACGAAAGGTCAGAGCTCGACATC showed a PBM binding z-score of 3.35.
For AATACAGGGTCAACGTAGGCCAGAGTACGCACAG, the PBM binding z-score was 5.06.
TAGCCTAGATCAGATCGGGCCAGTATACGCTATA showed a PBM binding z-score of -0.89.
Sequence TCTTGTAGATCAAAGGGTAAGAAAGCCGAAGCCT has a PBM binding z-score of 0.126.
In the case of CGTCAAAGTTCAACTAAGGTAATGTAAAGCACGC, the PBM binding z-score is reported as 4.8.
GTATCAAGGTGAATAGGTCGTTGATGAGTAGGCG gave a PBM binding z-score of 1.1.
Sequence CAAACTAGGTCAAGGTCAAAGTGGGTTTGTGCCA has a PBM binding z-score of 5.74.
Sequence TCTAGTTGGTCAGAGGTCACACACTCGAAATGCG has a PBM binding z-score of 4.95.
CCGACTGGGCCATAAGGTTACCATAAGCCAGCCC gave a PBM binding z-score of 0.0236.
With CAAACTAGGTCAAGAGGTCAAAGTACGCTTCCCG the PBM binding z-score was 6.22.
In the case of TAGCCTAGGTCAGATCGTGCCAGTATACGCTATA, the PBM binding z-score is reported as 0.516.
Sequence TTACCAAGGTGAAGGTCGTTGTTCCCTCTGTAGA has a PBM binding z-score of 1.26.
In the case of ATACCAAGGTGTTCGTGAGGTCGTTGATACTAAC, the PBM binding z-score is reported as 2.81.
For TCACCAAGGTGAAAGGTCGTTGATGCACGCCTTG, the PBM binding z-score was 3.17.
With ATCTCTACGTAAAAGTTCAGTGAATCCCGAGGAT the PBM binding z-score was 1.1.
For AGAATGAGGTTATTAAGATCAGGTAATTGCGGTC, the PBM binding z-score was 2.82.
CCGTCTGGGGCAGAAAGGTTACCATACCATCCGG gave a PBM binding z-score of 0.809.
Sequence AGTCAAAGTTCAGGACGAGGTTACGTAAAGCACG has a PBM binding z-score of 4.6.
In the case of CAAACTAGGTCAAGAGGCCAAAGTCCGCTTCCCG, the PBM binding z-score is reported as 2.16.
For CCTAGTTGGTCAGGAGATCACACACCGGATATGA, the PBM binding z-score was 0.242.
Sequence AGAACGAGGGCACGCTGAGTTGATAGCAGAGTAG has a PBM binding z-score of 2.2.
Work on CGAACGAGGGCATGAGGTGATAGCAAATGCCGAT yielded a PBM binding z-score of 0.93.
Work on CCTTACGGGTTACTGACAGGTTATAGCATTTGGA yielded a PBM binding z-score of 0.637.
CGGCCAAGGTCAAGGTCAGTGAAAGAGACTCGAA gave a PBM binding z-score of 4.68.
CTCGAAAGGTCGGTTGAGGTGCGTATACGGATAA showed a PBM binding z-score of 2.09.
Sequence CCCACTGGGCCACGAAAGGTCATTGATTCAGTGA has a PBM binding z-score of 4.18.
Work on CCGACTGGGCCAAAAAGGTCATTGATGCCGATAA yielded a PBM binding z-score of 4.64.
For CGAACGATGGCATGAGTTGATAGCAAATGCCGAT, the PBM binding z-score was -0.111.
